# According to PubChem BioAssay AID624345 (National Center for Advancing Translational Sciences (NCATS), 2012):
# The source made the active and inactive calls.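 The calls were made as follows: active = IC50 of 75 µM or lower for blocking USP2 cleavage of diubiquitin, judged on gels; inconclusive = IC50 above 75 µM but below 100 µM; inactive = IC50 of 100 µM or more.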
# Molecular target: Ubiquitin carboxyl-terminal hydrolase 2 (Homo sapiens) (UniProt O75604)
# Assay: Inhibitors of USP1/UAF1: Hit Validation in USP2 Diubiquiting Gel Assay
# Details: USP2 K63-diubiquitin cleavage, SDS-PAGE gel densitometry
# Description: Deubiquitinating enzymes (DUBs) are a class of enzymes that can cleave isopeptide bond formed between the C-terminal carboxylate of ubiquitin and a lysine side-chain amino group on the target protein. Among them, ubiquitin specific proteases (USPs) constitute the largest DUB family. Human USPs are emerging as promising targets for pharmacological intervention because of their connection to a number of human diseases, including prostate, colon and breast cancer (1, 2), pediatric acute lymphoblastic leukemia (3), and familial cylindromatosis (4). The advantage of inhibiting USPs lies in the potential specificity of therapeutic intervention that can lead to better efficacy and reduce nonspecific side effects. In a collaboration between the University of Delaware and the NIH Chemical Genomics Center, a high-throughput screen assay was developed to screen for USP1/UAF1 inhibitors. This miniaturized assay has a fluorescent read-out and is used to screen the NIH Molecular Libraries Small Molecule Repository (MLSMR) in order to identify a small molecule that inhibits USP1. Follow-up assays have also been developed to further test the hits from the primary screen. This assay validates the hits identified from the primary screen using a USP2 diubiquiting gel assay. NIH Chemical Genomics Center [NCGC] NIH Molecular Libraries Probe Centers Network [MLPCN] MLPCN Grant: DA030552 Assay Submitter (PI): Zhihao Zhuang, University of Delaware 1. Priolo, C., et al. (2006) The isopeptidase USP2a protects human prostate cancer from apoptosis. Cancer Res 66, 8625-8632 2. Popov, N., et al. (2007) The ubiquitin-specific protease USP28 is required for MYC stability. Nat Cell Biol 9, 765-774 3. […]
# The inhibition assay contains 20 nM USP2, 2 microM K63 linked diubiquitin, and inhibitors at varied concentrations (0.08 microM - 114 microM). […] The intensity of the individual diubiquitin and monoubiquitin band was quantified using Quantity One 4.3.1 (Biorad, Hercules, CA). The percentage of the conversion was determined and used to calculate the reaction rate. […]
# Chain of Ubiquitin carboxyl-terminal hydrolase 2 (Homo sapiens) (O75604 whole entry, looked up): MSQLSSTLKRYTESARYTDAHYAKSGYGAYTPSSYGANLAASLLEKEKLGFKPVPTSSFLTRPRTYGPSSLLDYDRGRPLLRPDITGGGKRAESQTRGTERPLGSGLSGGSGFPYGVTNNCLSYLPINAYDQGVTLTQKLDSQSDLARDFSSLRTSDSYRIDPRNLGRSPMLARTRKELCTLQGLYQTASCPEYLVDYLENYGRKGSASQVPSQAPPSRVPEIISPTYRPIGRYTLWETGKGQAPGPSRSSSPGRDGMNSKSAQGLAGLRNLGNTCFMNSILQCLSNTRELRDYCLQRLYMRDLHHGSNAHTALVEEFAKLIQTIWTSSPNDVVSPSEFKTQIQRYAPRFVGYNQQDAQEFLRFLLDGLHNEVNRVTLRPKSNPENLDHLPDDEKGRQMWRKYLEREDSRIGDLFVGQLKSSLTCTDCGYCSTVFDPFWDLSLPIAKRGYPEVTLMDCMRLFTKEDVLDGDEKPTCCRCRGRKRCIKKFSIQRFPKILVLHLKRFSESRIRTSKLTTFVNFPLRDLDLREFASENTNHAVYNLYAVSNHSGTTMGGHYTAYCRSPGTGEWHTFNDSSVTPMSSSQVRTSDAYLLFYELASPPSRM
row,SMILES,outcome
1,FC(F)(F)c1ccccc1-c1nc(NCc2cccs2)c2ccccc2n1,inactive
2,Cc1cccc(CNc2ccnc(-c3ccccc3C(F)(F)F)n2)c1,inactive
3,Cc1ccccc1-c1nc(NCc2cccs2)c2ccccc2n1,inactive
